Data: article PMC7862700, “An all-to-all approach to the identification of sequence-specific readers for epigenetic DNA modifications on cytosine”

Tests used:
Assay in all cases: DAPPL (digital affinity profiling via proximity ligation, sequencing); 10 mM Tris-HCl pH 7.5, 50 mM NaCl, 1 mM DTT, 4% glycerol, room temperature, 30 min; GST-TFs on glutathione beads, 16-mer random dsDNA library, 0.1% formaldehyde crosslink after washing; high values mean tight binding
FLI1 = target: T1, FLI1 (Homo sapiens, UniProt Q01543 1-452); settings: protein: recombinant; tags: N-terminal GST; dsDNA, one strand shown
T1 sequence: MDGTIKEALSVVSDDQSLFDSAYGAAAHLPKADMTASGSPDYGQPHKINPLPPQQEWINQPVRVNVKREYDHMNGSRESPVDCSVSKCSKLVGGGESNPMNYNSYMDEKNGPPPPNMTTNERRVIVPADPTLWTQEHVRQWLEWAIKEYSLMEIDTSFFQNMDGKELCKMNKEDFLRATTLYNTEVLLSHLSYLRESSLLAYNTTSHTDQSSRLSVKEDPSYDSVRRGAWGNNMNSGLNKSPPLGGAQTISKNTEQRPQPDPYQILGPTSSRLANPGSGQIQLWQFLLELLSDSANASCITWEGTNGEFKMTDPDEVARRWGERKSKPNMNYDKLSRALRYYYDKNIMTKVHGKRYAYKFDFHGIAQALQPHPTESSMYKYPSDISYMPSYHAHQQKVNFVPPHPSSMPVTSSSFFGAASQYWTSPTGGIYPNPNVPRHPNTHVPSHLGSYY
How it was run: (§1)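 Beads coated with glutathione captured GST-fused human transcription factors that had been expressed in yeast, and the factors were then given DNA barcodes and pooled with a tag-only sample. The pools were incubated with 200 nmole of a random double-stranded 16-mer DNA library in Tris/NaCl/DTT/glycerol buffer for 30 min at room temperature, washed, crosslinked with 0.1% formaldehyde and proximity-ligated with BsaI/T4 ligase at 37 °C for 1 h. PCR amplification and Illumina NextSeq500 sequencing came last. Binding signal is each hexamer's read frequency for a factor divided by its frequency for the tag-only sample.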

ELK1 = target: T2, ELK1 (Homo sapiens, UniProt P19419 1-428); settings: protein: recombinant; tags: N-terminal GST; dsDNA, one strand shown
T2 sequence: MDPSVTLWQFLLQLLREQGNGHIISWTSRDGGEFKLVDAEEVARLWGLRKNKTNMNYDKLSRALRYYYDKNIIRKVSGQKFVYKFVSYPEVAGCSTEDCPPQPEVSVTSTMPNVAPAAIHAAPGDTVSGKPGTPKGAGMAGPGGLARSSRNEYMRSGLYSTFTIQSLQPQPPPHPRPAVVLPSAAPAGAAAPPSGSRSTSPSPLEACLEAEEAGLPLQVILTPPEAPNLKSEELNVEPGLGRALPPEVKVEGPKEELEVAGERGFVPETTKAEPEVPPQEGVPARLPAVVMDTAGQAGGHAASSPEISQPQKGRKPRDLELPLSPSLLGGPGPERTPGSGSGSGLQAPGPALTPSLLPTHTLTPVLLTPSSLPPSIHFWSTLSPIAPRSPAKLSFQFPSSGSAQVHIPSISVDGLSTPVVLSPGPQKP
How it was run: as §1

GABPA = target: T3, GABPA (Homo sapiens, UniProt Q06546 1-454); settings: protein: recombinant; tags: N-terminal GST; dsDNA, one strand shown
T3 sequence: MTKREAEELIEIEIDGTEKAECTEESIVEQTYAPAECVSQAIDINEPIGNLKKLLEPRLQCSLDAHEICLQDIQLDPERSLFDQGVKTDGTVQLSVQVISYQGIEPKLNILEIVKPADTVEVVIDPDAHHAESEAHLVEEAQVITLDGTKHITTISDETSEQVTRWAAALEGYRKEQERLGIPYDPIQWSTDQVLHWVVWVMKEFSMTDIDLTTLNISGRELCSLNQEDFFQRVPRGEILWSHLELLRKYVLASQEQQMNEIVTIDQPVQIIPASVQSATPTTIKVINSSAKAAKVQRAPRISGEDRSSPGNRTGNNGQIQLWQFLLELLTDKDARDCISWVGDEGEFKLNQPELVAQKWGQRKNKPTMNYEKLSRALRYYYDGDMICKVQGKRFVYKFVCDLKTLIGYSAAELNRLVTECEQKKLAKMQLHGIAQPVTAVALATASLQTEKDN
How it was run: as §1

ERG = target: T4, ERG (Homo sapiens, UniProt P11308 1-479); settings: protein: recombinant; tags: N-terminal GST; dsDNA, one strand shown
T4 sequence: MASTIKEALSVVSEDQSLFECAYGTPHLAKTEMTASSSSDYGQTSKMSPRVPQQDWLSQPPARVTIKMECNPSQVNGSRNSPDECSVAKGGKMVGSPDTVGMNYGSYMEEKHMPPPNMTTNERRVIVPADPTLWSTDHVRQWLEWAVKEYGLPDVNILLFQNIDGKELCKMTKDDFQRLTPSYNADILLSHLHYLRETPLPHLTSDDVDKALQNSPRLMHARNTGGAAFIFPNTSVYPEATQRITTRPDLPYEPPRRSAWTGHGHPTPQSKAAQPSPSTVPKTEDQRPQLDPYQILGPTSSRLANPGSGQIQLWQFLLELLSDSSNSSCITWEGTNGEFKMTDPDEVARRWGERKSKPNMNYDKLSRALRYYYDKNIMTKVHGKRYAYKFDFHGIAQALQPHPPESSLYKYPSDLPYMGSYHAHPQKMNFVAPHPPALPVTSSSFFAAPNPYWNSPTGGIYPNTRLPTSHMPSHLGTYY
How it was run: as §1

ELF1 = ELF1 (Homo sapiens, UniProt P32519 1-619); settings: protein: recombinant; tags: N-terminal GST; dsDNA, one strand shown
How it was run: as §1

EHF = target: T5, EHF (Homo sapiens, UniProt Q9NZC4 1-300); settings: protein: recombinant; tags: N-terminal GST; dsDNA, one strand shown
T5 sequence: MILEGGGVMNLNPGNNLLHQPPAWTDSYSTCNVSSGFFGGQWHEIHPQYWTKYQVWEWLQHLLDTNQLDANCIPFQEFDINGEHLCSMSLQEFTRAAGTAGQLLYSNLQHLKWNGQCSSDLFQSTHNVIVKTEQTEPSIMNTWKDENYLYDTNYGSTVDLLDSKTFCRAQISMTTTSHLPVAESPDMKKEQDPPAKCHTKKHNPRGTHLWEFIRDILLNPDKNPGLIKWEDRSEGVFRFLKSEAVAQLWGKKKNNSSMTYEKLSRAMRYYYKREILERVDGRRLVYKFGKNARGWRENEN
How it was run: as §1

SPI1 = SPI1 (Homo sapiens, UniProt P17947 1-270); settings: protein: recombinant; tags: N-terminal GST; dsDNA, one strand shown
How it was run: as §1

SPIB = SPIB (Homo sapiens, UniProt Q01892 1-262); settings: protein: recombinant; tags: N-terminal GST; dsDNA, one strand shown
How it was run: as §1

ELK3 = target: T6, ELK3 (Homo sapiens, UniProt P41970 1-407); settings: protein: recombinant; tags: N-terminal GST; dsDNA, one strand shown
T6 sequence: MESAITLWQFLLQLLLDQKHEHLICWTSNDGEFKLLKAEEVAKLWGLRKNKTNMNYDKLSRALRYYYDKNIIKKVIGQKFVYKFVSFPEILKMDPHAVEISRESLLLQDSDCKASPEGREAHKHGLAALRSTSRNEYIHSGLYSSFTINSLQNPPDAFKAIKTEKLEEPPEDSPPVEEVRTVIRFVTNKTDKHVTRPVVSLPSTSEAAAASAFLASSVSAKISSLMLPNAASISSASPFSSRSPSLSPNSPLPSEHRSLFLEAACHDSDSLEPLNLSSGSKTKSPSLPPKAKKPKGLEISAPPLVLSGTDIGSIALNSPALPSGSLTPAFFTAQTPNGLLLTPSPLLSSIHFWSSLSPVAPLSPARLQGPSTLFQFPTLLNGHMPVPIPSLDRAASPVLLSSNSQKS
How it was run: as §1

FEV = target: T7, FEV (Homo sapiens, UniProt Q99581 1-238); settings: protein: recombinant; tags: N-terminal GST; dsDNA, one strand shown
T7 sequence: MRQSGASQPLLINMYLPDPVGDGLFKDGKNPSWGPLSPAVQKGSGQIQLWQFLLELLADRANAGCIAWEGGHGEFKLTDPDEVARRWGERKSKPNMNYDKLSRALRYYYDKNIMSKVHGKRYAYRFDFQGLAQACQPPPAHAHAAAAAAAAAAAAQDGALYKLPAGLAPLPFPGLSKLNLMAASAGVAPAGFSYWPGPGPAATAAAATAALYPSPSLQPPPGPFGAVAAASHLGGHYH
How it was run: as §1

ETV5 = ETV5 (Homo sapiens, UniProt P41161 1-510); settings: protein: recombinant; tags: N-terminal GST; dsDNA, one strand shown
How it was run: as §1

HSF1 = HSF1 (Homo sapiens, UniProt Q00613 1-529); settings: protein: recombinant; tags: N-terminal GST; chain copies: 3; dsDNA, one strand shown
How it was run: as §1

SPIC = target: T8, SPIC (Homo sapiens, UniProt Q8N5J4 1-248); settings: protein: recombinant; tags: N-terminal GST; dsDNA, one strand shown
T8 sequence: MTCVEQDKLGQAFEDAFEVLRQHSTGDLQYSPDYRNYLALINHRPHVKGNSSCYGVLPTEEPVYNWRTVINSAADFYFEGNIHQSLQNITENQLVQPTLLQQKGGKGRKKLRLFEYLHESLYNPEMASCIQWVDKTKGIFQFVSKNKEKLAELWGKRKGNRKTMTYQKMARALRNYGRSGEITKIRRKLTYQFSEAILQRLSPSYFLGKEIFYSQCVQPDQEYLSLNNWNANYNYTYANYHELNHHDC
How it was run: as §1

ELF4 = ELF4 (Homo sapiens, UniProt Q99607 1-663); settings: protein: recombinant; tags: N-terminal GST; dsDNA, one strand shown
How it was run: as §1

ELK4 = target: T9, ELK4 (Homo sapiens, UniProt P28324-2 1-405); settings: protein: recombinant; tags: N-terminal GST; dsDNA, one strand shown
T9 sequence: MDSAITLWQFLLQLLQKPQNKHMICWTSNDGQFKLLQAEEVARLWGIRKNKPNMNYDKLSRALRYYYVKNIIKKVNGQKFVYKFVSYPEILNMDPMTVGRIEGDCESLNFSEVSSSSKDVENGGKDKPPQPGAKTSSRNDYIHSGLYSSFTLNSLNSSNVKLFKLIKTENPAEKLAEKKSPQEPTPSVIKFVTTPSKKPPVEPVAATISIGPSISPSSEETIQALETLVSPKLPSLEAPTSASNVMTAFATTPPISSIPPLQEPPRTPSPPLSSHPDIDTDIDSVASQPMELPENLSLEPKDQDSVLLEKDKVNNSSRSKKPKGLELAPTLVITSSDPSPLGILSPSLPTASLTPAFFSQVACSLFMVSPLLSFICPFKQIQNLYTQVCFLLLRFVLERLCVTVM
How it was run: as §1

ETV2 = target: T10, ETV2 (Homo sapiens, UniProt O00321 1-342); settings: protein: recombinant; tags: N-terminal GST; dsDNA, one strand shown
T10 sequence: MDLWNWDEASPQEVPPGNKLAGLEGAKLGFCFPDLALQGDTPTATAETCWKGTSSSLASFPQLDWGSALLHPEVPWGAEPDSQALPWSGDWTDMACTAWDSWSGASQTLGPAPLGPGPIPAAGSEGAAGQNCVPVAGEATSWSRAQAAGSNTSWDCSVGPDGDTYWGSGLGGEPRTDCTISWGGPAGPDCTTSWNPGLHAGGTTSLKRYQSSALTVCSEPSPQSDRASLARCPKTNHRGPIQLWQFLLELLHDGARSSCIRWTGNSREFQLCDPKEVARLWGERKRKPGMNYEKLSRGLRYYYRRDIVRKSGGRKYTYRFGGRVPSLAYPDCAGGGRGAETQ
How it was run: as §1

ELF3 = target: T11, ELF3 (Homo sapiens, UniProt P78545 1-371); settings: protein: recombinant; tags: N-terminal GST; dsDNA, one strand shown
T11 sequence: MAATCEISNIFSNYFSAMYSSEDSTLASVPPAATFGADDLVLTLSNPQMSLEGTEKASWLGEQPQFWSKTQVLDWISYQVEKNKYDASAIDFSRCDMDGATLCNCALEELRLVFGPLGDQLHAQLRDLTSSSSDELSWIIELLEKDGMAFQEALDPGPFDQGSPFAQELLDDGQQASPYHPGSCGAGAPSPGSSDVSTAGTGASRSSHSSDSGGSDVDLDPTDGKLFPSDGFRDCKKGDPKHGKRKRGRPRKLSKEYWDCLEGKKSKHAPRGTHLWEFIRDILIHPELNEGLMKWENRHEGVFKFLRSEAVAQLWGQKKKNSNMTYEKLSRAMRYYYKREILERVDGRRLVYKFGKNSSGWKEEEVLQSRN
How it was run: as §1

CRX = CRX (Homo sapiens, UniProt O43186 1-299); settings: protein: recombinant; tags: N-terminal GST; dsDNA, one strand shown
How it was run: as §1

ETV1 = ETV1 (Homo sapiens, UniProt P50549 1-477); settings: protein: recombinant; tags: N-terminal GST; dsDNA, one strand shown
How it was run: as §1

ETV1, sequence (P50549 whole entry): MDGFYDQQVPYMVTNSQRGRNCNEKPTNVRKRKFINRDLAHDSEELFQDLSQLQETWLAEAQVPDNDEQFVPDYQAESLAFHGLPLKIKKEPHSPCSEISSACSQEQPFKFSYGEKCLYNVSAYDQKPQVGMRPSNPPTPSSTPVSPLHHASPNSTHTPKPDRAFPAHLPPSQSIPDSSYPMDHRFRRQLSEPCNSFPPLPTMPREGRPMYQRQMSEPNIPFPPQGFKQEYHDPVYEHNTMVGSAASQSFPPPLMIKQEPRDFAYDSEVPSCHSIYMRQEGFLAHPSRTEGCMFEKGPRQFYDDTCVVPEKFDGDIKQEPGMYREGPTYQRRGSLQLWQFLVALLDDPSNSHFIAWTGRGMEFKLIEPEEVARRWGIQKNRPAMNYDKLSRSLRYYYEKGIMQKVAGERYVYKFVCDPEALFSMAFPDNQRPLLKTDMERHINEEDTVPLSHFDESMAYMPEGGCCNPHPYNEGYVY
ELF4, sequence (Q99607 whole entry): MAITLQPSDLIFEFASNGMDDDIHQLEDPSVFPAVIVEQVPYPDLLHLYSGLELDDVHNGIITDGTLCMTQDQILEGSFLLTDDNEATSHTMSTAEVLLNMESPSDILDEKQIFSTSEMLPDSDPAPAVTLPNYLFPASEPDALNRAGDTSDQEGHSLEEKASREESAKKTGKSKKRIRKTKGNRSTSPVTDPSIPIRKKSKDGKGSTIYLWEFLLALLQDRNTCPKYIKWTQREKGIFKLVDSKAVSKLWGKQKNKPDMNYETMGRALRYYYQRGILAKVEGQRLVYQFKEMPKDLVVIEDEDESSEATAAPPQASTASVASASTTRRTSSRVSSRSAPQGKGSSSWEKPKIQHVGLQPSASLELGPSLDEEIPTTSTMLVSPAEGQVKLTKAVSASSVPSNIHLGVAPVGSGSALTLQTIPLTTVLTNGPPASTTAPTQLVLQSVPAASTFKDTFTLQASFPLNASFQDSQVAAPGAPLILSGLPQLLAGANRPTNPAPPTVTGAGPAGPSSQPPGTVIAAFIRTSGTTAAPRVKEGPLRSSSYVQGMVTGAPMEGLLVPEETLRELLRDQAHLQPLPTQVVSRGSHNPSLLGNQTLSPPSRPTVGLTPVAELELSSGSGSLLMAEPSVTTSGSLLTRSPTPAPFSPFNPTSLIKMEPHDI
ELF1, sequence (P32519 whole entry): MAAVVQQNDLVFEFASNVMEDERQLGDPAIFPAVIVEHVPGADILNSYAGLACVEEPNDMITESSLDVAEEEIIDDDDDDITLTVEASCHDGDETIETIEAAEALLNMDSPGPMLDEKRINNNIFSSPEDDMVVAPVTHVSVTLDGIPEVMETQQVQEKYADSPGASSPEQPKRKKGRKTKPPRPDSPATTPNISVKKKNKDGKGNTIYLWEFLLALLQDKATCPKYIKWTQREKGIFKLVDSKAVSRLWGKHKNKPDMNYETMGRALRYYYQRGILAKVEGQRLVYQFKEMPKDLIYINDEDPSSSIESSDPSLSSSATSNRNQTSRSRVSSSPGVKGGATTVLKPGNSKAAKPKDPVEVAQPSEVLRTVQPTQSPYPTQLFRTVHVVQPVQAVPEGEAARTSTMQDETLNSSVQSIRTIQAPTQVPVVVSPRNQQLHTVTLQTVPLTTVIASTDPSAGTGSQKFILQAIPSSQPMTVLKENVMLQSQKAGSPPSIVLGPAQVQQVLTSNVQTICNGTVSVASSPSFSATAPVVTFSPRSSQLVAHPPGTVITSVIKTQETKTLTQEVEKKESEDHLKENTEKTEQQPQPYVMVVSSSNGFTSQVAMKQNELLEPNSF
CRX, sequence (O43186 whole entry): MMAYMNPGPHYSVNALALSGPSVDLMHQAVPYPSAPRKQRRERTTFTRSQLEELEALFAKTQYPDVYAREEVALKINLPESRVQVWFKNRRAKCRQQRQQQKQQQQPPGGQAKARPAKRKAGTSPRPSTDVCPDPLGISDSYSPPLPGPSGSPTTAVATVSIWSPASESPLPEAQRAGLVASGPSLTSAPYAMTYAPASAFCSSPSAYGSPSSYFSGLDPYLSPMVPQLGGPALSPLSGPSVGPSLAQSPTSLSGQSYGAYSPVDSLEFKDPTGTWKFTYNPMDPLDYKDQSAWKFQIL
ETV5, sequence (P41161 whole entry): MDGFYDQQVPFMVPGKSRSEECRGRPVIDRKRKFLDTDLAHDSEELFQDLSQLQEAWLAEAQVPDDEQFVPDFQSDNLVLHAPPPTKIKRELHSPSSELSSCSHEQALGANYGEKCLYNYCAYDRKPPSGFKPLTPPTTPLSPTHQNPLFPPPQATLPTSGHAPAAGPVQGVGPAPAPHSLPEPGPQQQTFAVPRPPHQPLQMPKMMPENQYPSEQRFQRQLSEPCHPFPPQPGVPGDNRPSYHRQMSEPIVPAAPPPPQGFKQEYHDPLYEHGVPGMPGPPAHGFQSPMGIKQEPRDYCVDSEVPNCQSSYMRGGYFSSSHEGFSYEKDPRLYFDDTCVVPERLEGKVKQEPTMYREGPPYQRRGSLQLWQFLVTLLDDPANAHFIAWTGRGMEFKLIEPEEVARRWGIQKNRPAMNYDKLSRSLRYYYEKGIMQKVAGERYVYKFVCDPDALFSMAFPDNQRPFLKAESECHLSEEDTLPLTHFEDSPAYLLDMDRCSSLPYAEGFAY
SPIB, sequence (Q01892 whole entry): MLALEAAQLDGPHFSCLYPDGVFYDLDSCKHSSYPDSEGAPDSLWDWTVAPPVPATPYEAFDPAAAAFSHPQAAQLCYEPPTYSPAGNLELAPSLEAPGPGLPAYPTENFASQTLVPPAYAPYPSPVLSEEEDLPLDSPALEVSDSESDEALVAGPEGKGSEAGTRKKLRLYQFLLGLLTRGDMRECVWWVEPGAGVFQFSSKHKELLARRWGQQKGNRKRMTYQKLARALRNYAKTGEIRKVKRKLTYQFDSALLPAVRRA
HSF1, sequence (Q00613 whole entry): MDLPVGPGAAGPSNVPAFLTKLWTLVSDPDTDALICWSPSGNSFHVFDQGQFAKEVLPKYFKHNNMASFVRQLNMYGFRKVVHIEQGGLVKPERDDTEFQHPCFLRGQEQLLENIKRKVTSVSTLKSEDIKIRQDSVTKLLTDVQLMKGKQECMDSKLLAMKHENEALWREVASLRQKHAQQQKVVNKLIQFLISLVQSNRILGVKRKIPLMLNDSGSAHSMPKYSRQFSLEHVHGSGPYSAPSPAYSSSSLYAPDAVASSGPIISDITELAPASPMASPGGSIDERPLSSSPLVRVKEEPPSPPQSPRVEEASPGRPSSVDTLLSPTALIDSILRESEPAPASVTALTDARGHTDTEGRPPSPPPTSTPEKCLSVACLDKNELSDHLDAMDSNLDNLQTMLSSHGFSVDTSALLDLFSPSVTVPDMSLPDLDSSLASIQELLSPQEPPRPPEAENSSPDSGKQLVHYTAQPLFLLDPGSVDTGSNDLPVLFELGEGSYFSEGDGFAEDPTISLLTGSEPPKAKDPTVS

CTGATT
binding signal (FLI1): 1.18 fold enrichment (6-mer frequency, TF over GST control)
binding signal (ELK1): 1.21 fold enrichment (6-mer frequency, TF over GST control)
binding signal (GABPA): 1.14 fold enrichment (6-mer frequency, TF over GST control)
binding signal (ERG): 1.2 fold enrichment (6-mer frequency, TF over GST control)
binding signal (ELF1): 1.22 fold enrichment (6-mer frequency, TF over GST control)
binding signal (EHF): 1.22 fold enrichment (6-mer frequency, TF over GST control)
binding signal (SPI1): 1.09 fold enrichment (6-mer frequency, TF over GST control)
binding signal (SPIB): 1.21 fold enrichment (6-mer frequency, TF over GST control)
binding signal (ELK3): 1.21 fold enrichment (6-mer frequency, TF over GST control)
binding signal (FEV): 1.05 fold enrichment (6-mer frequency, TF over GST control)
binding signal (ETV5): 1.25 fold enrichment (6-mer frequency, TF over GST control)
binding signal (HSF1): 1.32 fold enrichment (6-mer frequency, TF over GST control)
binding signal (SPIC): 1.5 fold enrichment (6-mer frequency, TF over GST control)
binding signal (ELF4): 1.22 fold enrichment (6-mer frequency, TF over GST control)
binding signal (ELK4): 1.09 fold enrichment (6-mer frequency, TF over GST control)
binding signal (ETV2): 1.21 fold enrichment (6-mer frequency, TF over GST control)
binding signal (ELF3): 1.12 fold enrichment (6-mer frequency, TF over GST control)
binding signal (CRX): 1.51 fold enrichment (6-mer frequency, TF over GST control)
binding signal (ETV1): 1.27 fold enrichment (6-mer frequency, TF over GST control)
